Pf growth 96h: inhibits malaria parasite growth, 96 h. 6.9% of 320,000 active. AID 504834. P. falciparum luciferase reporter growth, 96 h. Potency, µM (top dose mostly 28.7 µM), for the others: at the top dose activity change, negative = inhibition, most hits filed as inhibitors
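Delayed-death screen, second-generation endpoint: infected erythrocytes, 2% hematocrit, 0.05% parasitemia final; 96 hours at 37 C, 5% CO2; luciferase detection reagent; luminescence decrease equals reduced growth.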
AMA1 RON2 block: AMA1-RON2 (P. falciparum) interaction inhibition; AID 720542; 0.2% of 360,000 active; Potency, µM (doses to about 58.2 µM), inactives show at the top dose activity change, negative = inhibition, most hits filed as inhibitors; AlphaScreen AMA1-biotinylated RON2 peptide binding;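 further: 0% = vehicle wells and -100% = peptide control; nearly all actives have a fitted effect of over 45% in size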
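AMA1 (3D7) with his tag at 25 nM final met compounds first, then biotinylated RON2 peptide at 25 nM; detection used donor plus acceptor beads, 10 µg/mL apiece, read by AlphaScreen after 30 min at room temperature.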
AmpC no deterg: inhibitors of E. coli AmpC beta-lactamase without detergent. 0.52% of 330,000 active. Potency, µM (top dose mostly 57.1 µM), inactives show at the highest dose activity change, negative = inhibition, usual class: inhibitors. AmpC nitrocefin hydrolysis, absorbance 480 nm, 0.0001% Triton. P00811;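 further: plate controls were no compound for no effect and no enzyme for full effect; nearly all actives have a fitted effect of over 20% in size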
Target sequence (P00811 whole entry, looked up): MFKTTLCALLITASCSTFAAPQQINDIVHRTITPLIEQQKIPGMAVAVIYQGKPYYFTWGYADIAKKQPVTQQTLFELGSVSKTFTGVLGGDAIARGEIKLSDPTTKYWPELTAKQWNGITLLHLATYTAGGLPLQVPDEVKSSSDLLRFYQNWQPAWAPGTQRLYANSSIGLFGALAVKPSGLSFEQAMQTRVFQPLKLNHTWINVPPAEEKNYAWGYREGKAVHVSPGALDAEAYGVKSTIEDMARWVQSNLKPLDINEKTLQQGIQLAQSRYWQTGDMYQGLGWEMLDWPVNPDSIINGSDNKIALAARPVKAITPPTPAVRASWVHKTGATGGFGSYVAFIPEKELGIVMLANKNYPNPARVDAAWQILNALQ
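20 mM phosphate pH 7.0 + 0.01% (detergent screen) or 0.0001% Triton X-100; 5.3 nM AmpC reagent; cpd preinc 15 min RT; nitrocefin (800 uM stock) to start; A480 q20 s × 4 min; Activity was normalised to no-enzyme and no-compound control wells.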
AmpC detergent: blocks E. coli AmpC beta-lactamase in detergent assay. P00811. AmpC hydrolysis of nitrocefin, absorbance 480 nm, 0.01% Triton. Potency, µM (series often up to 114 µM), without a hit: at the top dose activity change, negative = inhibition, actives largely listed as inhibitors. 0.041% of 370,000 active;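 further: 0% = no-compound wells and -100% = no-enzyme wells; nearly all actives have a fitted effect of over 25% in size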
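20 mM phosphate pH 7.0 + 0.01% (detergent screen) or 0.0001% Triton X-100; 5.3 nM AmpC reagent; cpd preinc 15 min RT; nitrocefin (800 uM stock) to start; A480 q20 s × 4 min; Activity was normalised to no-enzyme and no-compound control wells.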
HCV inhibitor: blocks hepatitis C virus; Huh7.5.1 HCVcc-Cre infection, luciferase reporter, 44 h; Potency, µM (series often up to 41.8 µM), inactives show at the highest dose activity change, negative = inhibition, most hits filed as inhibitors; 3.4% of 340,000 active
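Infectious HCVcc-Cre (~0.5 moi) was added to cells just after compound, with cells seeded 4 h earlier at 1,000 per well. Luciferase activity after 44 h culture reported infection; substrate was incubated 15 min at room temperature before reading.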
Pf growth 48h: P. falciparum growth inhibition at 48 hours (one generation); P. falciparum luciferase growth in erythrocytes, 48 h; Potency, µM (titrated, usually from 28.7 µM), for the others: top-dose activity change, negative = inhibition, hits mostly inhibitors; 5.9% of 310,000 active
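Growth was read as firefly luciferase luminescence after a 48 h, 37 C, 5% CO2 exposure of compounds to reporter-bearing P. falciparum cultures (0.1% parasitemia, 2% hematocrit final) in Albumax-supplemented RPMI 1640.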
* hit, by the source's call; ? = inconclusive; nt = no result shown; ! = repeats disagree. Most compounds without a hit are left out; they make up all but 11% or so of the library. The call rests on the fitted dose curve; in most records, active means well fitted curve in the direction sought with a large enough effect; inconclusive means small, poorly fitted or top-dose-only effect, or another doubt; inactive means no such curve, though single readings can be large; an effect the other way counts as inactive or inconclusive. Unless noted, on the % scale 0 is the no-effect control and ±100 the full control effect; potency means the concentration at half of the fitted maximal effect.

SMILES	Pf growth 96h	AMA1 RON2 block	AmpC no deterg	AmpC detergent	HCV inhibitor	Pf growth 48h
N#Cc1cc(S(=O)(=O)c2ccccc2)c(N)[nH]c1=O	?	-4%	?	0%	5%	3.7µM*
CCc1cc2c(N3CCN(C)CC3)ncnc2s1	-14%	-15%	-19%	1%	-10%	-19%
COc1ccc(-n2nc3c(c2NC(=O)C(=O)N2CCN(C)CC2)CSC3)cc1	nt	nt	nt	2%	nt	nt
CCN(c1ccccc1)S(=O)(=O)c1ccc2[nH]cc(C(=O)NCCOC)c(=O)c2c1	28%	7%	-10%	-12%	13%	?
COc1ccc(-c2nc(CCNC(=O)Cc3ccc(F)cc3)cs2)cc1	nt	nt	nt	0%	nt	nt
Nc1nc2c(s1)CCc1c-2cnn1-c1ccccc1	-13%	8%	-49%	89µM*	?	-7%
CN(C)CCCN(C(=O)c1ccc(S(=O)(=O)N(C)C2CCCCC2)cc1)c1nc2ccc(Br)cc2s1	?	-14%	161%	2%	?	13µM*
CCCCNC(=O)C1=C(N)C(C(=O)Nc2ccc(C)c(S(=O)(=O)N3CCCCC3)c2)SC1=Nc1ccc(C)cc1C (centres undefined)	10µM*	16%	-8%	1%	27%	nt
CCCSCCCNC(=O)c1sc2nc(C)cc(C)c2c1-n1cccc1	nt	nt	nt	-9%	nt	nt
CCOc1ccc(Nc2ncnc3c2c(-c2ccccc2)cn3-c2cccc(C)c2)cc1	nt	nt	nt	-7%	nt	nt
Cc1c(NC(=S)NC(=O)c2ccccc2Cl)c(=O)n(-c2ccccc2)n1C	-14%	-2%	-12%	?	-1%	4%
O=S(=O)(Nc1cccc(-c2ccc(N3CCCCC3)nn2)c1)c1cccs1	nt	nt	nt	-9%	nt	nt
CCOC(=O)c1c(NC(=O)c2cccs2)sc2c1CC(C)(C)OC2	25%	34%	-19%	-8%	7.9µM*	?
Cc1ccc(CNC(=O)c2cnc3c(-c4ccccc4)c(C)nn3c2C)o1	nt	nt	nt	0%	nt	nt
Fc1ccccc1C1c2[nH]c3ccccc3c2CCN1CCCn1cccn1 (centres undefined)	8%	-1%	38%	12%	3%	?
COc1ccc(Cl)cc1NC(=O)c1nn(-c2ccc(C)cc2)c(=O)n(C)c1=O	nt	nt	nt	23%	nt	nt
CC[C@@]1(O)C[C@H](O[C@H]2C[C@@H](N(C)C)[C@@H](O[C@H]3C[C@@H](O)[C@@H](O[C@H]4CCC(=O)[C@@H](C)O4)[C@@H](C)O3)[C@@H](C)O2)c2c(cc3c(c2O)C(=O)c2c(O)cccc2C3=O)[C@H]1C(=O)OC	0.06µM*	nt	nt	nt	nt	0.085µM*
CC1CCc2c(sc3ncnc(NCc4cccnc4)c23)C1 (centres undefined)	-6%	-4%	35%	-11%	25µM*	?
Cc1cc(C(=O)N2CCN(C(c3ccccc3)c3ccccc3)CC2)on1	4%	0%	106%	-5%	-8%	nt
Cc1sc2nc(CN3CCOCC3)nc(N3CCOCC3)c2c1C	?	-2%	11%	-5%	6%	nt
O=C(CCn1c(=O)[nH]c2ccsc2c1=O)N1CCc2ccccc2C1	10µM*	0%	-18%	5%	-8%	11%
Cc1cc(NC(=O)c2c(F)cccc2Cl)n(-c2nc3ccccc3[nH]2)n1	nt	119%	-32%	1%	14µM*	10µM*
CN(C)CC(=O)N1c2ccccc2CCc2ccc(NC(=O)c3ccc(N)cc3)cc21	65%	-2%	62%	9%	?	5.9µM*
O=C(NCCN1CCOCC1)c1ccc2ccccc2c1	57%	-11%	-9%	-6%	10%	43%
Cc1ccc(-c2cc(C(F)F)n3ncc(C(=O)NN4CCCCC4)c3n2)cc1	23%	-3%	-9%	-4%	3%	?
SMILES	Pf growth 96h	AMA1 RON2 block	AmpC no deterg	AmpC detergent	HCV inhibitor	Pf growth 48h
S=c1[nH]nc(-c2cc(-c3ccco3)[nH]n2)n1-c1cccc2ccccc12	?	-6%	18µM*	-13%	19%	?
Cc1oc(-c2cccc(Cl)c2)nc1CSc1nc2ncccc2[nH]1	nt	nt	nt	2%	nt	nt
COC(=O)c1cc(NC(=O)CN(c2ccccc2OC)S(=O)(=O)c2ccccc2)ccc1Cl	86%	-14%	-34%	1%	?	10µM*
Cc1ccc(-c2nc3c(c(=O)c4ccccc4n3C)c(=O)n2-c2ccc(F)cc2)cc1	-25%	-3%	-14%	5%	7%	8.3µM*
CCOC(=O)/C(C#N)=C(C)/C=C1\Sc2ccccc2N1CC	-10%	-3%	-5%	?	?	5%
CCOC(=O)c1ccc(N2C(=O)c3[nH]nc(-c4ccc(C)cc4)c3C2c2cccc(F)c2)cc1 (centres undefined)	nt	nt	nt	4%	nt	nt
O=S(=O)(c1ccccc1)N1CCN(c2cc(-c3ccccc3)nc3ncnn23)CC1	?	5%	-22%	3%	?	?
COc1ccc(Cl)cc1CNCCSc1nnnn1-c1ccccc1	nt	nt	nt	1%	nt	nt
CCOC(=O)c1c(NC(=S)Nc2ccccc2)sc2c1CCN(CCc1ccccc1)C2	2.3µM*	nt	-22%	4%	nt	13µM*
CCCCn1cnc2c1c(=O)n(CC(=O)c1cc(C)n(C)c1C)c(=O)n2CC(C)C	12µM*	-8%	126%	-13%	0%	nt
COc1ccc(C(C(=O)NCc2ccccc2)N(Cc2cccnc2)C(=O)c2snc(C(N)=O)c2N)cc1OC (centres undefined)	-19%	0%	23%	3%	8%	?
O=C(c1cc2ccccc2o1)N1CCN(c2ccccc2Cl)CC1	7.4µM*	-9%	-10%	-9%	2%	nt
O=C(N/N=C/c1cc2c(cc1Br)OCO2)c1c[nH]c2ccccc12	29%	-3%	-57%	3%	22µM*	?
O=C1NC(=Nc2ccccc2Cl)SC1(CO)CO	13µM*	10%	-3%	-10%	10%	-3%

Compound activity deposited in PubChem BioAssay by National Center for Advancing Translational Sciences (NCATS).
